TGFb SMAD3 inh: blocks TGF-b signaling; Potency, µM (top dose mostly 46.1 µM), inactives show at the top dose activity, negative = inhibition, usual class: inhibitors; HepG2 CAGA-GFP TGF-b/SMAD3 reporter, GFP fluorescence, 18 h; TGF-beta stimulated, 500 pg/mL final; 1.2% of 410,000 active; note: potency is the fitted concentration of half-maximal effect; % is set by controls: 0 for no effect and ±100 for the full control effect; nearly all actives have a fitted effect of over 65% in size
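Cell-based qHTS in HEPG2 carrying a CAGA-GFP Smad reporter; compounds added before 500 pg/mL final TGF-beta, 18 h incubation at 37 degrees C, GFP fluorescence quantified per cell by imaging cytometry.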
D3 ag: activates the human D3 dopamine receptor; max activation, %; P35462; D3R DiscoveRx beta-arrestin cells, luminescence, 90 min; 0.58% of 410,000 active; AID 652048; in the data active = max activation above about 30%; note: 0% is about no effect
Target sequence (P35462 whole entry, looked up): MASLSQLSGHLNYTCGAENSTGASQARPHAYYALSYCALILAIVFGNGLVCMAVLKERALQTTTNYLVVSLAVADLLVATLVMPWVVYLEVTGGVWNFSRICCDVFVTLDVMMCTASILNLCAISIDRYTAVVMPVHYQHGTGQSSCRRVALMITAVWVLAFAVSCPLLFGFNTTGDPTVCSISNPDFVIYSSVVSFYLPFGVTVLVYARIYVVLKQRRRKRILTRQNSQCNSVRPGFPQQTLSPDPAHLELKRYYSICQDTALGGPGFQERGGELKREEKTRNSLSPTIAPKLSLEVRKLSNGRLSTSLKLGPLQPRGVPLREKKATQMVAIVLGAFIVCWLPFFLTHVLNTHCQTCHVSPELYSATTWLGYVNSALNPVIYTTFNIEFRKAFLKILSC
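Cells at 1500/well, incubated overnight, then treated with pinned compounds (dopamine as control) for 90 min at 37 degrees C. DiscoveRx reagent added for 30 - 60 minutes at room temperature; luminescence read.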
HepG2 viability: kills HepG2 cells in TGF-b inhibitor counter-screen; 0.76% of 410,000 active; HepG2 CAGA-GFP viability, ATP luminescence, 18 h; Potency, µM (doses to about 46.1 µM), without a hit: at the top dose activity change, negative = cytotoxicity, usual class: cytotoxic; note: potency is the fitted concentration of half-maximal effect
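HepG2 CAGA-GFP cells (1000/well, DMEM with 1% FBS) received compound, then TGF-beta at 500 pg/mL final, and were incubated 18 hours at 37 degrees C. Viability was read by CellTiter-Glo luminescence. Media-only wells were set as complete cell-killing and DMSO as no toxicity.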
ATXN2 expr inh: reduces ATXN2 reporter expression in HEK-293 cells | HEK-293 ATXN2-luciferase reporter, luminescence, 24 h | Potency, µM (top dose mostly 57 µM), for inactives: top-dose activity change, negative = inhibition, hits mostly inhibitors | AID 1745845 | 0.72% of 360,000 active; note: potency is the fitted concentration of half-maximal effect; % is set by controls: 0 for no effect and ±100 for the full control effect; nearly all actives have a fitted effect of over 55% in size
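qHTS (up to 57 uM final) was run with 24 h compound exposure of reporter cells at 37 °C. Each well was multiplexed: SteadyGlo luminescence measured ATXN2-luciferase expression after a fluorogenic Gly-Phe-AFC viability readout (25 uM final).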
DRD3 antagonist: antagonists of human D3 dopamine receptor; D3R cells, DiscoveRx beta-arrestin luminescence, antagonist mode; stronger effect = lower value; max response, negative = inhibition, %; 2.5% of 360,000 active; in the data active = max response below about -50%; inconclusive = no clear call, values can overlap the other calls; note: % is set by controls: 0 for no effect and ±100 for the full control effect
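Cells expressing the human receptor were seeded at 1500 cells/well, incubated overnight at 37 degrees C in 5% CO2, then exposed to library compounds with dopamine controls for 90 minutes at 37 degrees C before luminescent detection.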
ATXN viability: reduces viability in counter-screen for ATXN expression inhibitors; S2 cells (HEK-293 line with an ATXN2-luciferase reporter) viability, CellTiter-Fluor protease fluorescence, 24 h; 0.49% of 400,000 active; Potency, µM (doses to about 56.7 µM), most hits filed as cytotoxic; AID 651635; note: potency is the fitted concentration of half-maximal effect; nearly all actives have a fitted effect of over 40% in size
The depositor's hits bear a star; i = inactive; ? = inconclusive; . = no result shown; ! = a repeat was not active; [ ] = another dose, or the depositor's remark. Most compounds without a hit are left out; they make up all but 4.7% or so of the library. Unless noted, calls come from the whole dose curve; as a rule, active = well fitted curve in the direction sought with a large enough effect; inconclusive = small, poorly fitted or top-dose-only effect, or another doubt; inactive = no such curve, though single readings can be large; an effect the other way counts as inactive or inconclusive.

SMILES	TGFb SMAD3 inh	D3 ag	HepG2 viability	ATXN2 expr inh	DRD3 antagonist	ATXN viability
CCCCN(CC)Cc1ccc(CNS(=O)(=O)c2cc3c(cc2Cl)NC(=O)CO3)o1	-11%	-19	-14%	.	.	.
O=C(NCc1cccc(F)c1)c1cccc2c1C(=O)c1ccc(N3CCC(Cc4ccccc4)CC3)cc1S2(=O)=O	15%	12	-9%	-11%	5	.
CCCN1CCC(NCc2cn(C)nc2-c2ccc(Oc3ccccc3)cc2)CC1	?	2	1.3µM*	.	-14	?
Cc1cnc2c(C)ccc(C)c2c1/C=C/c1ccc(N(C)C)cc1	-5%	.	-4%	.	.	.
COc1ccc(C)cc1S(=O)(=O)N1c2ccc(C)cc2C2CN(C)CCC21 (stereo unspecified)	-12%	-11	-20%	0%	-5	i
O=C(NCCN1CCOCC1)c1cnn(-c2ncc3c(n2)-c2ccccc2CC3)c1C1CC1	.	.	.	.	.	i
C[C@H](CO)N1C[C@H](C)[C@@H](CN(C)Cc2ccc(Cl)c(Cl)c2)Oc2c(NC(=O)Cc3ccccc3)cccc2C1=O	?	-12	-18%	28µM*	48	14µM*
O=C1C2CCCN2C(=O)N1CCN1CCN(c2cccc(C(F)(F)F)c2)CC1 (stereo unspecified)	-15%	-18	-2%	-25%	-17	i
C=CCNCC#CCOc1ccc(OC)cc1	5%	-5	-47%	2%	-62*	i
CCN1CCN(Cc2ccc(NC(=O)c3ccc(C)c(/C=C/c4cnc(Nc5cc(N6CCNCC6)nc(C)n5)cn4)c3)cc2C(F)(F)F)CC1	?	-5	18µM*	13µM*!	?	i
Cc1cc(C)c2sc(N(Cc3cccnc3)C(=O)CCS(=O)(=O)c3ccccc3)nc2c1	2.5µM*	3	7.1µM*	.	.	.
CCOC(=O)C1(CCOc2ccccc2)CCN(Cc2cccc(-n3cccn3)c2)CC1	?	-11	-9%	.	-60*	?
COc1ccccc1-c1oc2ccccc2c1C#CC1(N)CCCCC1	?	-7	-101%	?	-21	25µM*
COCCNC(=O)CCC1CCN(C/C=C/c2ccccc2OC)CC1	5%	-20	-2%	-14%	-56*	i
CCOc1cccc(CNc2ccc(O)cc2)c1OCc1ccccc1Cl	13µM*	-4	16µM*!	11µM*!	?	13µM*!
CCOC(=O)c1sc2nc(NC(=O)C(C)(C)C)sc2c1C	?	34*	-28%	-21%	33	?
O=C1c2ccccc2-c2cc([N+](=O)[O-])c([N+](=O)[O-])cc21	?	.	-27%	.	.	.
COc1cc(OC)c(Nc2c3c(nc4nc(-c5cccs5)nn24)CCCC3)cc1Cl	?	4	-30%	-23%	.	28µM*
Cc1cc(C)nc(SCc2csc(-c3ccccc3)n2)n1	-5%	-2	1%	52%	?	i
FC(F)(F)c1ccnc(N2CCN(Cc3cnc(-c4ccccc4)[nH]3)CC2)c1	-27%	-18	-20%	-14%	-77*	?
CCOC(=O)c1c(-c2ccccc2)csc1NC(=O)CSc1nncs1	-12%	1	7%	-9%	25	i
COc1ccc2oc(C(=O)OC/C(O)=C(\C#N)c3nc4ccccc4[nH]3)c(C)c2c1	17%	4	3%	-25%	-21	i
CCCCCCOc1ccc(/C(C)=N/NC2=NCCN2)cc1[N+](=O)[O-]	?	-6	20µM*	.	-23	18µM*
Cc1ncc2c(c1CNC(=O)c1cncs1)CCN(C(=O)c1cc(F)c(F)cc1F)C2	.	.	.	.	.	i
C=CC[C@@H](CC(=O)N[C@@H](CO)Cc1ccccc1)C(=O)N[C@H](COC(=O)[C@@H](CC=C)Cc1ccc(F)cc1)C(C)(C)C	?	2	-11%	?	2	?
O=C(CCN1CCc2ccccc2C1)Nc1ccccc1	5%	-11	-34%	4%	-73*	i
O=S(=O)(c1cccc(Cl)c1)n1c(/C=C/c2ccccc2Cl)nc2ccccc21	?	1	10µM*	.	.	.
COc1ccc(/C=C/c2sc3ccccc3[n+]2CCCCI)cc1OC	2%	.	-7%	.	.	.

Compound activity as filed in PubChem BioAssay.
